PubChem BioAssay AID651610 (Broad Institute, 2012)
The whole screen tested about 360,000 compounds, of which about 3,900 (1.1%) were called active.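 The calls were made as follows: active = mean replicate inhibition score of at least 50 and every replicate individually at or above 50; inconclusive = only one of the two criteria met; inactive = mean below 50 and not all replicates reaching 50.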 Shown is part of a subset that was picked to be rich in actives.

Test: blockers of JRFL envelope-mediated fusion – HeLa-JRFL effector, CEM21 target cells, luciferase, primary screen (AID 651610);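 also: 0% = plate neutral controls and 100% = maraviroc near 300 nM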
Conditions: HeLa-JRFL Env/CEM21 cell fusion, stronger effect = higher value; at 16.7 µM unless noted

inhibition, active:
COc1ccc(N2C(=O)C(CC(=O)Nc3ccccc3)N(Cc3ccc(OC)c(OC)c3)C2=O)cc1 (stereo not given) 56.7% [at 12.3 µM]
O=C(CC(O)(C(F)(F)F)C(F)(F)F)Nc1ccc(Cl)c(Cl)c1 109% [at 12.3 µM]
CN1CC(c2ccccc2)C2(COc3ccccc3C2=O)C12C(=O)Nc1ccccc12 (stereo not given) 108% [at 12.3 µM]
Cc1cccc(-n2c(SCC(N)=O)nc3c(c2=O)C2(CCCCC2)Cc2ccccc2-3)c1 87% [at 12.3 µM]
Clc1ccc2c(c1)C1=C(C(c3ccncc3)O2)C(c2ccc(Br)cc2)n2ncnc2N1 (stereo not given) 74.5% [at 12.3 µM]
CSc1nnc(NC(=O)c2nc(S(=O)(=O)Cc3ccc(C)cc3)ncc2Cl)s1 73.8% [at 12.3 µM]
Cc1ccc(CN2CC(C(=O)N3CCN(S(=O)(=O)c4ccccc4)CC3)CC2=O)cc1 (stereo not given) 64.5% [at 12.3 µM]
O=C(Nc1nc(-c2ccc3c(c2)OCO3)cs1)c1ccncc1 71% [at 12.3 µM]
COC(=O)C1(C(=O)OC)C[C@H](c2ccccc2)N(Cc2ccccc2OC)[C@@H]1c1ccccc1 84.1% [at 12.3 µM]
Cc1cc(O)ccc1-c1cc(C(=O)NCc2cc(C(F)(F)F)cc(C(F)(F)F)c2)[nH]n1 59.8% [at 12.3 µM]
COc1cccc(Nc2nc(N)c([N+](=O)[O-])c(NCc3ccco3)n2)c1 56.2% [at 12.3 µM]
CNC(=O)C1CN(C(=O)c2cccc(S(=O)(=O)N3CCc4ccccc43)c2)c2ccccc2O1 (stereo not given) 60.2% [at 12.3 µM]

inhibition, inactive:
C[C@@H]1CN([C@H](C)CO)C(=O)c2cc(NC(=O)Nc3ccccc3)ccc2O[C@@H](C)CCCCO[C@H]1CN(C)Cc1ccc(C(F)(F)F)cc1 5.92%
C[C@@H]1CN([C@H](C)CO)C(=O)c2c(c3ccccc3n2C)-c2ccccc2CO[C@H]1CN(C)S(=O)(=O)c1ccccc1F 6.3%
COc1ccccc1S(=O)(=O)N(C)C[C@@H]1Oc2cc(C#CCC3CCCC3)ccc2S(=O)(=O)N([C@H](C)CO)C[C@H]1C 34.8%
CS(=O)(=O)Nc1ccc2c(c1)[C@@H]1C[C@H](CC(=O)NCc3cc(F)ccc3F)O[C@@H](CO)[C@@H]1O2 18.1%
CO[C@H]1CN(C)C(=O)c2ccc(NC(C)=O)cc2OC[C@@H](C)N(C(=O)c2ccccn2)C[C@@H]1C 4.28%
CC1(C)C(=O)Nc2ccccc2N1C(=O)COC(=O)Cn1cnc2ccccc2c1=O -40.1% [at 12.3 µM]
CCOC(=O)c1c(C)[nH]c(C)c1S(=O)(=O)NCCCc1ccco1 -4.62% [at 12.3 µM]
Cc1noc(C)c1S(=O)(=O)Nc1ccc2c(c1)CC(=O)N([C@@H](C)CO)C[C@H](C)[C@@H](CN(C)S(=O)(=O)c1cn(C)cn1)O2 -11.7%
C[C@@H]1CN([C@H](C)CO)C(=O)c2cc(NC(=O)Nc3ccc(C(F)(F)F)cc3)ccc2O[C@@H](C)CCCCO[C@@H]1CN(C)Cc1ccc(C(F)(F)F)cc1 32%
NS(=O)(=O)c1ccc2nc(NC(=O)C3=COCCO3)sc2c1 -13.9% [at 12.3 µM]
C#CC(C)(C)NC(=O)CSc1nc2c(c(=O)n(C)c(=O)n2C)n1CCCC -13.9% [at 12.3 µM]
CO[C@@H]1CN(C)C(=O)c2cc(NS(=O)(=O)c3cccc(Cl)c3)ccc2OC[C@@H](C)NC[C@@H]1C 0.008%
C[C@H]1CN([C@@H](C)CO)S(=O)(=O)c2ccc(C3=CCCC3)cc2O[C@@H]1CN(C)Cc1ccccc1 18.3%
Cc1ccc(S(=O)(=O)N(C)CC(=O)N2CCc3ccccc32)cc1 -5.79% [at 12.3 µM]
CC1CN(Cc2nc3c(c(=O)n(C)c(=O)n3C)n2Cc2cccc(Cl)c2)CC(C)O1 (stereo not given) 7.96% [at 12.3 µM]
C[C@H](CO)N1C[C@H](C)[C@H](CN(C)C(=O)c2ccccc2)OCCCC[C@H](C)Oc2ccc(NS(C)(=O)=O)cc2C1=O -12.1%
COc1ccccc1CNC(=O)C[C@H]1C[C@H]2c3cc(NS(=O)(=O)c4ccc(F)cc4)ccc3O[C@H]2[C@@H](CO)O1 -11.5%
CN1C(=O)c2cc(NC(=O)Cc3cccs3)ccc2OC[C@@H]2O[C@@H](CC(=O)N[C@@H]3CCN(Cc4ccccc4)C3)CC[C@H]21 -14%
COc1ccc(CN(C)C[C@H]2Oc3c(NC(=O)C4CCCCC4)cccc3C(=O)N([C@@H](C)CO)C[C@@H]2C)cc1 7.57%
Cc1ccc(C(NC(=O)C2CCN(CCOc3ccc(Cl)cc3Cl)CC2)c2ccccn2)cc1 (stereo not given) 6.28% [at 12.3 µM]
O=C(NCc1ccco1)c1cc2sccc2n1Cc1ccc(F)cc1 20.8% [at 12.3 µM]
CN(C)CC(=O)Nc1ccc2c(c1)[C@H]1C[C@@H](CC(=O)NCc3ccc(-c4ccccc4)cc3)O[C@H](CO)[C@H]1O2 19.8%
CC(C)NC(=O)Nc1ccc2c(c1)C(=O)N([C@H](C)CO)C[C@H](C)[C@@H](CN(C)C(=O)CCCN(C)C)OCCCC[C@@H](C)O2 2.66%
C[C@@H]1CN([C@@H](C)CO)C(=O)c2cc(NC(=O)Cn3cnnn3)ccc2O[C@H]1CN(C)Cc1ccc(C(F)(F)F)cc1 12.3%
COc1ccc(C(O)c2nc(-c3ccc4c(c3)OCO4)cs2)cc1 (stereo not given) -6.46% [at 12.3 µM]
CO[C@H]1CN(C)C(=O)c2cc(NC(=O)NC(C)C)ccc2OC[C@@H](C)NC[C@@H]1C -14%
Cc1ccc(F)cc1S(=O)(=O)N[C@@H]1CCN(Cc2ccc(-c3ccccc3)cc2)C1 -7.12%
CCC(C)c1ccccc1N1CC(C(=O)N2CCN(S(=O)(=O)c3ccc(F)cc3)CC2)CC1=O (stereo not given) 18.5% [at 12.3 µM]
Cn1c(=O)c2c(nc(NCCNC(=O)c3ccco3)n2Cc2ccccc2F)n(C)c1=O 0.989% [at 12.3 µM]
CCOC(=O)CNC(=O)N(C)[C@H]1C[C@H]2c3[nH]c4c(-c5ccc6c(c5)OCO6)cccc4c3CCN2C(=O)[C@H]1[C@H](C)O -112% [at 12.3 µM]
CCOC(=O)c1c(NC(=O)CSc2cn(CC)c3ccccc23)sc2c1CCC2 40.8% [at 12.3 µM]
Cc1ccc(S(=O)(=O)NCC[C@H]2CC[C@@H](NC(=O)C3CCOCC3)[C@@H](CO)O2)cc1 5.57%
CCC(=O)N1C[C@H](C)[C@H](OC)CN(C)C(=O)c2cc(NC(=O)Nc3cccc(F)c3)ccc2OC[C@@H]1C -5.04%
Cc1noc(C)c1S(=O)(=O)Nc1ccc2c(c1)CC(=O)N([C@H](C)CO)C[C@@H](C)[C@@H](CN(C)Cc1ccc(C(=O)O)cc1)O2 20.1%
COCC(=O)N1C[C@@H](C)[C@H](OC)CN(C)C(=O)c2ccc(NC(=O)c3ccc(F)cc3)cc2OC[C@H]1C 19.1%
COCC(=O)N1C[C@@H](C)[C@H](OC)CN(C)C(=O)c2cc(NC(=O)c3cc(C)on3)ccc2OC[C@@H]1C -4.38%
CC(=O)c1ccc(-c2nnc(CCC(=O)N(C)Cc3cnc4ccccn34)o2)s1 0.752% [at 12.3 µM]
CCCCCCCCN1C(=O)[C@@H](CC(=O)NCc2ccc(C)o2)C[C@@]2(C(=O)OC)C1=C[C@H](C(C)(C)C)O[C@@H]2C 38% [at 12.3 µM]
C[C@@H]1CN([C@H](C)CO)C(=O)c2cccc(N(C)C)c2O[C@H]1CN(C)S(=O)(=O)c1cn(C)cn1 -2.57%
Cc1ccc(S(=O)(=O)Nc2ccc3c(c2)C(=O)N([C@H](C)CO)C[C@H](C)[C@H](CN(C)S(=O)(=O)c2ccc(F)cc2)OCCCC[C@@H](C)O3)cc1 -11.1%
COC(=O)C1=C(C(=O)OC)C2C=C(C(C)C)C1C(=O)C2(C)O (stereo not given) -16.5% [at 12.3 µM]
Cc1ccc(-n2c(N)c(C(=O)N3CCOCC3)sc2=S)c(C)c1 24.4% [at 12.3 µM]
Cc1ccc(S(=O)(=O)N(C)C[C@@H]2OCCCC[C@H](C)Oc3ccc(NS(=O)(=O)c4cn(C)cn4)cc3C(=O)N([C@H](C)CO)C[C@@H]2C)cc1 -30.7%
N#C[C@H]1[C@H](c2ccc(C#Cc3ccc(F)cc3)cc2)[C@@H](CO)N1C(=O)C1CCCC1 10.1%
C#Cc1cc(N2CCN(C(=O)c3ccoc3)CC2)n2nc(-c3cccc(Cl)c3)cc2n1 2.89% [at 12.3 µM]
CC12C(=O)N(c3ccccc3)C(=O)C1C(c1ccccc1)N1CCCN12 (stereo not given) 6.12% [at 12.3 µM]
Cc1ccc(S(=O)(=O)N[C@@H]2CC[C@@H](CC(=O)O)O[C@@H]2CO)cc1 7.43%
Cc1ccc(S(=O)(=O)Nc2cccc3c2O[C@H](CN(C)S(=O)(=O)c2cn(C)cn2)[C@H](C)CN([C@H](C)CO)C3=O)cc1 -8.23%
COc1cc(CNC2CCCCC2)c(Br)cc1OC1CCCC1 -65.6% [at 12.3 µM]
CCCCCCCNC(=O)C1(CC2CC(c3cccc(Br)c3)=NO2)CCN(C(=O)c2cc(OCC)c(OCC)c(OCC)c2)CC1 (stereo not given) 28.1% [at 12.3 µM]
CC(C)NC(=O)Nc1ccc2c(c1)C(=O)N([C@@H](C)CO)C[C@H](C)[C@H](CN(C)S(=O)(=O)c1cccs1)O2 -7.33%
Cc1noc(C)c1NC(=O)N(C)C[C@@H]1Oc2ccc(NS(=O)(=O)c3ccc(F)cc3)cc2CC(=O)N([C@@H](C)CO)C[C@H]1C -12%
C[C@@H]1CN([C@@H](C)CO)C(=O)c2cccc(NS(=O)(=O)c3ccc(Cl)cc3)c2O[C@@H]1CN(C)Cc1ccccc1 -7.04%
